In all, about 1,500 compounds went through this assay and about 430 (29%) were called active. The rule behind the calls is not given here. Only a sample is shown. Potency and affinity values are given separately.

A short description of this test: insulin secretion activators without glucose, dose response, counter-screen for glucose-dependent insulin secretion activators, cell-based, INS-1E, Gaussia luciferase, luminescence, cherry-pick (AID 977606).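 Note: 0% = median of neutral control wells.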 The conditions noted are these: INS-1E Gaussia luciferase insulin secretion, no glucose, 100% = twice neutral-control luminescence; series mostly up to 35 µM; activation: at the top concentration. On the technique in general: Counterscreens check selectivity or assay interference.
`Cc1cc(C)n2ncc(-c3cccc(Br)c3)c2n1`: the “activation” value was -14.8% (inactive).

As to `CCN(CC)C(=O)Cn1c(=O)oc2ccccc21`, the “activation” value is -22.1% (inactive).

Turning to `COC(=O)N1CCCCC1c1cc(C(=O)NCc2ccc(Cl)c(Cl)c2)no1` (stereo not drawn), the “activation” value is -5.55% (inactive).

As to `c1ccc2c(N3CCCCC3)nc(N3CCCC3)nc2c1`, the “activation” value is -5.3% (inactive).

With `CCOC(=O)c1nc(-c2ccccc2)oc1N(C)C`, the “activation” value is -3.63% (inactive).

Consider `CCOC(=O)c1sc2nc(C)[nH]c(=O)c2c1C`, for which the “activation” value was -1.02% (inactive).

As to `COc1ccc(Cc2nnc(-c3ccccc3)o2)cc1`, the “activation” value is -14.9% (inactive).

Take `CCCc1nc2n[nH]c(N)c2c2c1COC(C)(C)C2`: the “activation” value was 7.71% (inactive).

On to `O=C(COc1nncc2ccccc12)NCC(F)(F)F`, for which the “activation” value was -2.23% (inactive).

With `O=C(c1cccc(F)c1)N1CCCc2ccccc21`, the “activation” value is 0.696% (inactive).

For the compound `CCOc1ccc(CCNC(=O)COc2cccc(-n3cnnn3)c2)cc1OCC`, the “activation” value was -5.23% (inactive).

As to `COc1ccc(-c2ccc(=O)n(CC(=O)NC3CCc4ccccc43)n2)cc1OC` (stereo not drawn), the “activation” value is -12.5% (inactive).

For `COCc1ccc(C(=O)NC2CCSc3ccccc32)cc1` (stereo not drawn), the “activation” value was 2.17% (inactive).

As for `CCOc1ccc(C(=O)NCC(=O)OCCN2C(=O)c3ccccc3C2=O)cc1OCC`, the “activation” value is -13.5% (inactive).

Regarding `CCOc1ncccc1C(=O)Nc1ncc(C)s1`, the “activation” value was 1.46% (inactive).

For the compound `Cc1cc(NCc2ccccn2)nc2ccccc12`, the “activation” value was 1.81% (inactive).

Take `O=C(O)CCCC(=O)N1CCN(c2nc(-c3ccccc3)c3ccccc3n2)CC1`: the “activation” value was 3.53% (inactive).

Take `C/C=C1\COC(C(=O)NCc2ccccc2)(C(F)(F)F)C=C1C=C1CCCCC1` (stereo not drawn): the “activation” value was 15.7% (inactive).

On to `CC1=NS(=O)(=O)NC(C)(C)C1`, for which the “activation” value is 2.88% (inactive).

As to `COc1ccc(C2=Nn3c(nnc3-c3ccccc3OC)SC2)cc1OC1CCOC1` (stereo not drawn), the “activation” value is -8.39% (inactive).

With `Cc1ccc2nc(Cl)nc(-c3ccccc3)c2c1`, the “activation” value was 11.6% (inactive).

With `Cc1ccc2nc(N/N=C/c3ccccc3C#N)nc(-c3ccccc3)c2c1`, the “activation” value is 16.9% (inactive).

Take `CCOc1ccc(CCNC(=O)CCNC(=O)c2ccco2)cc1OCC`: the “activation” value is 4.42% (inactive).

Consider `COc1ccc(CCNC(=O)CCc2ccccc2)cc1OC`, for which the “activation” value was -95.1% (inactive).

For the compound `COc1ccc(CCNC(=O)CCc2ccccc2O)cc1OC`, the “activation” value was -18.4% (inactive).

With `N=c1n(CCN2CCCCC2)c2ccccc2n1CC(O)COc1ccccc1` (stereo not drawn), the “activation” value was -7.71% (inactive).

For `Clc1cc(NC2CCCCC2)ncn1`, the “activation” value is 2.37% (inactive).

For the compound `COc1cccc(-c2cc(C(F)(F)F)nc(-n3cncn3)n2)c1`, the “activation” value is -12% (inactive).

Turning to `CN(C)S(=O)(=O)c1cccc(-c2csc(N/N=C/c3ccco3)n2)c1`, the “activation” value was 0.741% (inactive).

For `Cc1cc(=O)n(Cc2ccccc2)c2ccccc12`, the “activation” value was -7.73% (inactive).

For `COc1ccc(CNC(=O)CCn2c(=O)oc3ccccc32)c(OC)c1`, the “activation” value is -4.5% (inactive).

On to `CC1(c2ccc(OC(F)F)cc2)NC(=O)N(CC(=O)Nc2cccc(S(N)(=O)=O)c2)C1=O` (stereo not drawn), for which the “activation” value was -10.9% (inactive).

Turning to `CCCn1nc(C(=O)NC2CCCC2)c2ccccc2c1=O`, the “activation” value is 1.18% (inactive).

In the case of `O=c1[nH]nc(-c2ccccc2)c2ccccc12`, the “activation” value is -13.1% (inactive).

In the case of `COc1ccc(CCN(C)C(=O)COc2cccc(-n3cnnn3)c2)cc1OC`, the “activation” value was -9.14% (inactive).

In the case of `CNc1nc(OCC#N)nc(N2CCCCC2)n1`, the “activation” value was -15.6% (inactive).

For the compound `Cc1ccc(-n2nnnc2SCc2ccc(C(=O)O)cc2)cc1C`, the “activation” value was -8.95% (inactive).

Regarding `C=CCNC(=S)Nc1ccc2cn[nH]c2c1`, the “activation” value is -19.4% (inactive).

With `O=S(=O)(N1CCOCC1)n1c(Cc2ccccc2)nc2ccccc21`, the “activation” value is -11.3% (inactive).

As for `O=C(Nc1ccc(F)cc1)N1CCCCN2[C@@H](CO)[C@@H](c3ccc(C#Cc4ccccc4)cc3)[C@@H]2C1`, the “activation” value was 6.08% (inactive).

As for `CCN(CC(=O)Nc1ccccc1OC)C(=O)C1CCCC1`, the “activation” value was -7.13% (inactive).

Consider `COc1ccc(C2=Nn3c(nnc3-c3ccccc3OC)SC2)cc1OCC1CC1`, for which the “activation” value was -21.9% (inactive).

Regarding `COc1ccc(C2=NN(C(=O)CCCC(=O)O)C(c3cccs3)C2)cc1OC` (stereo not drawn), the “activation” value was -4.08% (inactive).

Consider `O=c1[nH]nc(-c2cccs2)c2ccccc12`, for which the “activation” value was -1.69% (inactive).

With `CCCc1cc(=O)n2[nH]c(C)c(-c3ccc(Cl)cc3)c2n1`, the “activation” value was -8.12% (inactive).

In the case of `CCN1CCN(c2ccc(S(=O)(=O)N3CCCCC3)cc2NC(=O)c2cc3ccccc3o2)CC1`, the “activation” value is -13.4% (inactive).

`COc1ccc(NC(=O)c2csc(C)c2)cc1OC`: the “activation” value is -17% (inactive).

Take `CCNC(=O)C1(C)CCCN1C(=O)c1cc(OC)c(OC)c(OC)c1` (stereo not drawn): the “activation” value was 11.6% (inactive).

For the compound `COc1ccc(Nc2c3c(nc4ccccc24)CCC3)cc1`, the “activation” value was 13.9% (inactive).

As for `O=C(O)COc1ccccc1-c1ccccc1`, the “activation” value was -3.67% (inactive).

Regarding `COc1ccc(/C=N/NC(=O)CN(C2=NS(=O)(=O)c3ccccc32)c2ccccc2)cc1OC`, the “activation” value was -21.8% (inactive).

`CCN(c1ccccc1)c1nc(Cl)nc2c1cnn2C`: the “activation” value was 9.73% (inactive).

As for `COCCNC(=O)c1cc2c(c(-c3cccc(C#Cc4ccc(OC)c(OC)c4)c3)n1)[C@H](CCO)N(S(=O)C(C)(C)C)C2` (stereo partly drawn), the “activation” value is 4.47% (inactive).

On to `COc1ccc(C(=O)C2CCCN(C(=O)c3n[nH]c4c3CCCC4)C2)cc1OC` (stereo not drawn), for which the “activation” value is 3.75% (inactive).

As for `Cn1c(=O)[nH]c(=O)c2c1nc(N1CCCCC1)n2C/C=N/Nc1ccc(C(=O)O)cc1`, the “activation” value was 17.4% (inactive).

As to `Cc1cc(-c2ccc(S(=O)(=O)N3CCN(C)CC3)s2)on1`, the “activation” value is 38.2% (inactive).

With `Cc1cccc(C)c1NC(=O)NC1CCc2ccccc21` (stereo not drawn), the “activation” value was -13.9% (inactive).

With `COC(=O)c1ccc(C)c(-n2c(=O)n(Cc3ccccc3)c(=O)c3[nH]cnc32)c1`, the “activation” value was 1.73% (inactive).

For `COC(=O)c1scc(C)c1NC(=O)CC1NCCNC1=O` (stereo not drawn), the “activation” value was -6.37% (inactive).

Turning to `O=C(c1ccccc1)c1ccc2ccccc2n1`, the “activation” value is 4.53% (inactive).

Turning to `COc1ccc(CCNC(=O)NS(=O)(=O)c2ccc(C)cc2)cc1OC`, the “activation” value was -1.79% (inactive).

With `COc1cc2c(cc1OC)C(CSc1ccccc1C(=O)O)=NC(C)(C)C2`, the “activation” value was -14.8% (inactive).

As to `Cc1cccc2[nH]c3c(N4CC=C(c5ccc(F)cc5)CC4)ncnc3c12`, the “activation” value was 1.04% (inactive).

As for `COc1cc(C)c(C)cc1S(=O)(=O)N1CCCCC1c1cccnc1` (stereo not drawn), the “activation” value is 5.28% (inactive).

In the case of `C[C@@H]1CC2=C(C(=O)OC(C)(C)O2)[C@H](c2ccc(F)cc2)O1`, the “activation” value is 2.99% (inactive).

Take `CCCCn1c(=O)n(C)c(=O)c2c3c(sc21)COC(C)(C)C3`: the “activation” value was 19.6% (inactive).

Regarding `CCOC(=O)c1csc(-c2ccc(OC)c(OC)c2)n1`, the “activation” value is 12.5% (inactive).

`COc1ccc(-c2cc(C(=O)N3CCCCCC3)no2)cc1OC`: the “activation” value was -8.04% (inactive).

Turning to `C[C@@H]1CN([C@H](C)CO)C(=O)CCCn2cc(nn2)CO[C@H]1CN(C)S(=O)(=O)c1cccs1`, the “activation” value is 1.6% (inactive).

Consider `CCOc1cc(C(=O)N(C)CC(=O)Nc2cccc3ccccc23)ccc1OC`, for which the “activation” value was -4.18% (inactive).

On to `CCOc1ccc(-c2noc(CCC(=O)NC)n2)cc1OCC`, for which the “activation” value is -9.04% (inactive).

With `COc1cc2c(cc1OC)-c1cc(Nc3ccccc3C)nc(=O)n1CC2`, the “activation” value is 18.6% (inactive).

`CCOc1ccc(CCNC(=O)COC(=O)c2ccc(C)s2)cc1OCC`: the “activation” value is 11.7% (inactive).

The record behind these values is PubChem BioAssay AID977606 (Broad Institute, 2014).
